A short description of test [1]: p53 stabilisation in HPV-positive human cells, imaging, p53-positive nuclei imaging, 24 h, 48 h (AID 1508601). Conditions: 24/48 h.
The target in test [2] is Cellular tumor antigen p53 (Homo sapiens) (UniProt P04637). Described as above. The note with it: 24/48 h, stronger effect = higher value.
The mark [3] stands for this setting: measured here: cell number at 24 h, Library stock concentration: 3.33 mM.
The mark [4] stands for this setting: measured here: cell number at 24 h, Library stock concentration: 10 mM.
[5] abbreviates: measured here: cell number at 48 h, Library stock concentration: 3.33 mM.
Setting [6] is: measured here: cell number at 48 h, Library stock concentration: 10 mM.
Where [7] appears, read: Library stock concentration: 3.33 mM.
Setting [8] is: Library stock concentration: 10 mM.
The mark [9] stands for this setting: measured here: p53 positive nuclei at 24 h, Library stock concentration: 3.33 mM.
[10] abbreviates: measured here: p53 positive nuclei at 24 h, Library stock concentration: 10 mM.
Where [11] appears, read: measured here: cell number at 24 h, concentration not given here.
[12] abbreviates: measured here: cell number at 48 h, concentration not given here.
Where [13] appears, read: measured here: p53 positive nuclei at 24 h, concentration not given here.
The mark [14] stands for this setting: measured here: cell number at 24 h, Library stock concentration: 80 uM.
Setting [15] is: measured here: cell number at 24 h, Library stock concentration: 400 uM.
Where [16] appears, read: measured here: cell number at 24 h, Library stock concentration: 2 mM.
Setting [17] is: measured here: cell number at 48 h, Library stock concentration: 80 uM.
The mark [18] stands for this setting: measured here: cell number at 48 h, Library stock concentration: 400 uM.
[19] abbreviates: measured here: cell number at 48 h, Library stock concentration: 2 mM.
Setting [20] is: Library stock concentration: 80 uM.
Where [21] appears, read: Library stock concentration: 400 uM.
[22] abbreviates: Library stock concentration: 2 mM.
Where [23] appears, read: measured here: p53 positive nuclei at 24 h, Library stock concentration: 80 uM.
[24] abbreviates: measured here: p53 positive nuclei at 24 h, Library stock concentration: 400 uM.
Setting [25] is: measured here: p53 positive nuclei at 24 h, Library stock concentration: 2 mM.

Screen size: about 5,700 compounds; about 85 (1%) were called active. Cut-off read from the data, not from the text of the source: active = p53-positive nuclei above about 36% (passing the limit was not always enough); inactive = the rest. The sample as a whole holds a higher share of actives than the screen did.

Chain of Cellular tumor antigen p53 (Homo sapiens) (P04637 whole entry, looked up): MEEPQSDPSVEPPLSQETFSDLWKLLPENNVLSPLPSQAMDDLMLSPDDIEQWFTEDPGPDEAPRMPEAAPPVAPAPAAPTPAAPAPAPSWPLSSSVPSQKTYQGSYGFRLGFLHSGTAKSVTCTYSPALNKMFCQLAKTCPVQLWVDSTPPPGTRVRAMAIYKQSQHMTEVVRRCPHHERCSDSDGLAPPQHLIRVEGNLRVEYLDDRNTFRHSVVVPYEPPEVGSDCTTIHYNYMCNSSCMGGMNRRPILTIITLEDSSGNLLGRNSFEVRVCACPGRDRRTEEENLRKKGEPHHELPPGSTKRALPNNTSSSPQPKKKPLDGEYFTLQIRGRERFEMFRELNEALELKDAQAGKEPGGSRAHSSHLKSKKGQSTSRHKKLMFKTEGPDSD

As to `OC(c1cc(C(F)(F)F)nc2c(C(F)(F)F)cccc12)[C@H]1CCCCN1` (stereo partly drawn), the nuclei count, normalised worked out at 110% in test [1] (measured here: cell number at 24 h, Library stock concentration: 500 nM); 109% in test [1] (measured here: cell number at 24 h, Library stock concentration: 1.5 uM); 109% in test [1] (measured here: cell number at 24 h, Library stock concentration: 4.6 uM); 101% in test [1] (measured here: cell number at 24 h, Library stock concentration: 13.7 uM); 117% in test [1] (measured here: cell number at 24 h, Library stock concentration: 41 uM); 109% in test [1] (measured here: cell number at 24 h, Library stock concentration: 123 uM). In addition, the nuclei count, normalised in test [1] (measured here: cell number at 24 h, Library stock concentration: 370 uM) stood at 109%; in test [1] (measured here: cell number at 24 h, Library stock concentration: 1.111 mM) it was 110%; in test [1] (setting [3]), 95.3%; in test [1] (measured here: cell number at 24 h, Library stock concentration: 3.333 mM) it was 112%; in test [1] (setting [4]), 86.2%; in test [1] (measured here: cell number at 48 h, Library stock concentration: 500 nM), 105%. Moreover, the nuclei count, normalised in test [1] (measured here: cell number at 48 h, Library stock concentration: 1.5 uM) is 105%; in test [1] (measured here: cell number at 48 h, Library stock concentration: 4.6 uM) it was 112%; in test [1] (measured here: cell number at 48 h, Library stock concentration: 13.7 uM), 103%; in test [1] (measured here: cell number at 48 h, Library stock concentration: 41 uM) it was 120%; in test [1] (measured here: cell number at 48 h, Library stock concentration: 123 uM), 113%; in test [1] (measured here: cell number at 48 h, Library stock concentration: 370 uM), 110%. Also, the nuclei count, normalised in test [1] (measured here: cell number at 48 h, Library stock concentration: 1.111 mM) was 113%; in test [1] (setting [5]), 94.9%; in test [1] (measured here: cell number at 48 h, Library stock concentration: 3.333 mM) it was 116%; in test [1] (setting [6]), 99.6%. The p53-positive nuclei, normalised in test [2] (Library stock concentration: 500 nM) was -0.00517% (inactive); in test [2] (Library stock concentration: 1.5 uM), -0.125% (inactive); in test [2] (Library stock concentration: 4.6 uM) it was 0.0484% (inactive); in test [2] (Library stock concentration: 13.7 uM), -0.00344% (inactive); in test [2] (Library stock concentration: 41 uM), -0.185% (inactive); in test [2] (Library stock concentration: 123 uM) it was -0.102% (inactive). The p53-positive nuclei, normalised in test [2] (Library stock concentration: 370 uM) is -0.0936% (inactive); in test [2] (Library stock concentration: 1.111 mM), -0.065% (inactive); in test [2] (setting [7]), 4.69% (inactive); in test [2] (Library stock concentration: 3.333 mM), -0.144% (inactive); in test [2] (setting [8]), 1.04% (inactive); in test [2] (measured here: p53 positive nuclei at 24 h, Library stock concentration: 500 nM) it was 0.0755%. For the same compound, the p53-positive nuclei, normalised was -0.239% in test [2] (measured here: p53 positive nuclei at 24 h, Library stock concentration: 1.5 uM); -0.0294% in test [2] (measured here: p53 positive nuclei at 24 h, Library stock concentration: 4.6 uM); -0.185% in test [2] (measured here: p53 positive nuclei at 24 h, Library stock concentration: 13.7 uM); -0.239% in test [2] (measured here: p53 positive nuclei at 24 h, Library stock concentration: 41 uM); -0.134% in test [2] (measured here: p53 positive nuclei at 24 h, Library stock concentration: 123 uM); -0.187% in test [2] (measured here: p53 positive nuclei at 24 h, Library stock concentration: 370 uM). Moreover, the p53-positive nuclei, normalised in test [2] (measured here: p53 positive nuclei at 24 h, Library stock concentration: 1.111 mM) is -0.0384%; in test [2] (setting [9]) it was 2.85%; in test [2] (measured here: p53 positive nuclei at 24 h, Library stock concentration: 3.333 mM), -0.036%; in test [2] (setting [10]), 1.37%.
Take `COC(=O)C1C(O)CC[C@H]2CN3CCc4c([nH]c5ccccc45)[C@@H]3C[C@H]12` (stereo partly drawn): the nuclei count, normalised in test [1] (setting [3]) stood at 104%; in test [1] (setting [5]) it was 106%. Also, the p53-positive nuclei, normalised was -0.11% (inactive) in test [2] (setting [7]) and -0.356% in test [2] (setting [9]).
Regarding `CCCCCCCCCCCCCCP(=O)(O)O`, the results for the nuclei count, normalised in test [1] (setting [11]) and in test [1] (setting [12]) were 105% and 107%, respectively. The values for the p53-positive nuclei, normalised in test [2] (concentration not given here) and in test [2] (setting [13]) were -0.0194% (inactive) and -0.0488%, respectively.
As for `COc1ccc(N(C(=O)Nc2c(C)cccc2C)c2cc(Nc3ccc(N4CCN(C)CC4)cc3OC)ncn2)c(OC)c1`, the nuclei count, normalised in test [1] (setting [14]) came out at 104%; in test [1] (setting [15]), 93.8%; in test [1] (setting [16]), 82.3%; in test [1] (setting [4]) it was 66%; in test [1] (setting [17]), 104%; in test [1] (setting [18]) it was 90.4%. For the same compound, the nuclei count, normalised stood at 64.8% in test [1] (setting [19]) and 66.4% in test [1] (setting [6]). Besides, the p53-positive nuclei, normalised in test [2] (setting [20]) is -0.0182% (inactive); in test [2] (setting [21]), -0.151% (inactive); in test [2] (setting [22]) it was -0.0629% (inactive); in test [2] (setting [8]), 0.104% (inactive); in test [2] (setting [23]), -0.103%; in test [2] (setting [24]) it was -0.0385%. Also, the p53-positive nuclei, normalised is -0.0916% in test [2] (setting [25]) and -0.0741% in test [2] (setting [10]).
On to `Cc1cc(C)c(N(Cc2ccccc2)S(=O)(=O)c2ccc(OCCNC(=O)c3cc4ccccc4o3)cc2)c(C(=O)NO)c1`, for which the nuclei count, normalised is 106% in test [1] (measured here: cell number at 24 h, Library stock concentration: 46 uM); 102% in test [1] (measured here: cell number at 24 h, Library stock concentration: 278 uM); 106% in test [1] (measured here: cell number at 24 h, Library stock concentration: 1.67 mM); 108% in test [1] (setting [4]); 108% in test [1] (measured here: cell number at 48 h, Library stock concentration: 46 uM); 104% in test [1] (measured here: cell number at 48 h, Library stock concentration: 278 uM). Moreover, the nuclei count, normalised in test [1] (measured here: cell number at 48 h, Library stock concentration: 1.67 mM) worked out at 111%; in test [1] (setting [6]) it was 119%. Further, the p53-positive nuclei, normalised is -0.344% (inactive) in test [2] (Library stock concentration: 46 uM); -0.116% (inactive) in test [2] (Library stock concentration: 278 uM); -0.271% (inactive) in test [2] (Library stock concentration: 1.67 mM); 0.0163% (inactive) in test [2] (setting [8]); -0.21% in test [2] (measured here: p53 positive nuclei at 24 h, Library stock concentration: 46 uM); -0.21% in test [2] (measured here: p53 positive nuclei at 24 h, Library stock concentration: 278 uM). For the same compound, the p53-positive nuclei, normalised in test [2] (measured here: p53 positive nuclei at 24 h, Library stock concentration: 1.67 mM) was -0.139%; in test [2] (setting [10]), -0.147%.
For the compound `COc1cc(C(=O)NCc2ccc(OCCN(C)C)cc2)cc(OC)c1OC`, the nuclei count, normalised was 106% in test [1] (setting [11]) and 102% in test [1] (setting [12]). The p53-positive nuclei, normalised in test [2] (concentration not given here) was -0.214% (inactive); in test [2] (setting [13]), -0.0679%.
Turning to `CN(C)Cc1c(C(=O)NCCOc2ccc(C(=O)NO)cc2)oc2ccccc12`, the nuclei count, normalised in test [1] (setting [3]) turned out to be 40%; in test [1] (setting [5]), 23.5%. For the same compound, the p53-positive nuclei, normalised in test [2] (setting [7]) was 74.6% (active); in test [2] (setting [9]), 61.4%.
Take `CC(C)C1C(=O)NC(CCCN=C(N)N)C(=O)NCC(=O)NC(CC(=O)O)C(=O)NC(Cc2ccccc2)C(=O)N1C` (stereo not drawn): the nuclei count, normalised in test [1] (setting [14]) is 104%; in test [1] (setting [15]), 96.6%; in test [1] (setting [16]) it was 88.2%; in test [1] (setting [3]), 88.5%; in test [1] (setting [4]), 51.2%; in test [1] (setting [17]), 94.6%. The nuclei count, normalised in test [1] (setting [18]) was 89.6%; in test [1] (setting [19]) it was 76.5%; in test [1] (setting [5]) it was 85.4%; in test [1] (setting [6]), 34.6%. Moreover, the p53-positive nuclei, normalised was 0.242% (inactive) in test [2] (setting [20]); 0.104% (inactive) in test [2] (setting [21]); -0.113% (inactive) in test [2] (setting [22]); -0.0271% (inactive) in test [2] (setting [7]); -0.0215% (inactive) in test [2] (setting [8]); 0.00102% in test [2] (setting [23]). The p53-positive nuclei, normalised is -0.0368% in test [2] (setting [24]), -0.0914% in test [2] (setting [25]), -0.218% in test [2] (setting [9]) and -0.22% in test [2] (setting [10]).
Turning to `CC(CCC(=O)O)C1CC[C@H]2[C@@H]3C(O)C[C@@H]4CC(O)CC[C@]4(C)[C@@H]3CC[C@]12C` (stereo partly drawn), the nuclei count, normalised in test [1] (setting [14]) was 103%; in test [1] (setting [15]), 104%; in test [1] (setting [16]) it was 103%; in test [1] (setting [4]), 105%; in test [1] (setting [17]), 101%; in test [1] (setting [18]) it was 101%. For the same compound, the nuclei count, normalised in test [1] (setting [19]) came out at 100%; in test [1] (setting [6]), 106%. Further, the p53-positive nuclei, normalised in test [2] (setting [20]) is 0.0117% (inactive); in test [2] (setting [21]), -0.178% (inactive); in test [2] (setting [22]), 0.0148% (inactive); in test [2] (setting [8]) it was -0.147% (inactive); in test [2] (setting [23]), 0.00498%; in test [2] (setting [24]) it was -0.109%. For the same compound, the p53-positive nuclei, normalised in test [2] (setting [25]) was -0.106%; in test [2] (setting [10]), -0.11%.

Values taken from PubChem BioAssay AID1508601 (ICCB-Longwood Screening Facility, Harvard Medical School, 2020).
